Measurements reported in PubChem BioAssay AID425 (Sanford-Burnham Center for Chemical Genomics, 2006).
“And” between values parts separate entries of the source, which are not always exact repeats. Equal entries are not always repeated. The whole screen tested about 110,000 compounds, of which about 190 (0.17%) were called active. Cut-off read from the data, not from the text of the source: active = inhibition above about 50%; inactive = the rest. This excerpt belongs to a sample that is enriched for actives. Potency and affinity values are given separately. Where a structure was tested more than once in an assay, its records may differ in their call.

target: Dual specificity protein phosphatase 6 (Rattus norvegicus) (UniProt Q64346); experiment: MKP-3 phosphatase inhibitors, primary screen, biochemical, rat enzyme, in vitro (AID 425); conditions: recombinant MKP-3 phosphatase activity, fluorescence; at 20 µM; stronger effect = higher value;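 note: plate controls were vehicle for no effect and reference inhibitor for full effect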
Sequence (Q64346 whole entry, looked up): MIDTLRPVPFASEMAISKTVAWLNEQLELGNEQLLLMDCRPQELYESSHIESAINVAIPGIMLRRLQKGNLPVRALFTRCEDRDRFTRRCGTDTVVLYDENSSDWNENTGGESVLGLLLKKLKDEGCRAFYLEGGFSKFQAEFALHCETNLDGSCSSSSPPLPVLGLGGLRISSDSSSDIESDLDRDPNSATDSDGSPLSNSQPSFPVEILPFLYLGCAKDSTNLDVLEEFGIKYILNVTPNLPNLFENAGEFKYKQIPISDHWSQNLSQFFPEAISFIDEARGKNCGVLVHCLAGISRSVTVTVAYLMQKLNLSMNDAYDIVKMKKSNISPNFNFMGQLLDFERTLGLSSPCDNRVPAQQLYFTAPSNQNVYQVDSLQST

| SMILES | inhibition |
| --- | --- |
| O=C1NC(=O)N(c2ccc(Br)cc2)C(=O)/C1=C/c1ccco1 | 46.2% (inactive) |
| CCOc1cc(C(=O)Nc2ccc(Br)cc2F)cc(OCC)c1OCC | 5.8% (inactive) |
| O=C(O)c1cccc(N2C(=O)CCC2=O)c1 | -5.5% (inactive) |
| Cc1cc(=O)n2[nH]c(C)c(-c3ccccc3)c2n1 | 72.9% (active) and -3.2% (inactive) |
| CC(C)Cc1cc(C(=O)NCCN2CCOCC2)no1 | -10.2% (inactive) |
| O=C1N=C(N=Nc2c(O)[nH]c3ccccc23)S/C1=C/c1ccc(Br)cc1 | 53.2% (active) |
| C/C(=N\OCC(=O)N=Nc1c(O)n(CN2CCN(C)CC2)c2ccccc12)c1cccs1 | -0.1% (inactive) |
| CCn1c(/N=C/c2c(O)ccc3ccccc23)nc2ccccc21 | 78.4% (active) |
| CC(c1nc2ccccc2n1C)C(O)c1ccccc1 (stereo not given) | -0.3% (inactive) |
| COc1ccc(/C=C2/C(=N)N3N=C(C(C)C)SC3=NC2=O)cc1OC | 0% (inactive) |
| O=C1/C(=C\c2ccco2)CC2CC1C/C(=C/c1ccco1)C2=O | 55.6% (active) |
| COc1ccc(Br)c(C=Nc2cccc3nsnc23)c1O | 14.8% (inactive) |
| CC1=CC(=O)C=C/C1=N/OC1=C(O/N=C2/C=CC(=O)C=C2C)C(=O)c2ccccc2C1=O | 66% (active) |
| O=C(Nc1ccc(-c2cn3ccsc3n2)cc1)C1COc2ccccc2O1 (stereo not given) | 2.3% (inactive) |
| O=C(NCCN1CCOCC1)c1cccc(S(=O)(=O)N2CCCCCC2)c1 | -10.5% (inactive) |
| Cc1nc(C)n(C)c(=O)c1-c1ccccc1 | -0.4% (inactive) |
| CCN(CC)CCCNC(=O)c1cc2nc(-c3ccc([N+](=O)[O-])cc3)cc(C(F)(F)F)n2n1 | 1.9% (inactive) |
| COc1cc(/C=N/NC(=O)Cc2nnc(N)s2)ccc1OCc1ccc(Cl)cc1Cl | 0.3% (inactive) |
| Cc1ccc(-c2[nH]n3c(=O)cc(-c4ccc([N+](=O)[O-])cc4)nc3c2C)cc1 | -3.9% (inactive) |
| Cc1c(Cl)cccc1NC(=O)C(=O)NCc1ccc2c(c1)OCO2 | 0.1% (inactive) |

| SMILES | inhibition |
| --- | --- |
| O=c1oc2cc(O)c([N+](=O)[O-])cc2cc1-c1csc(-c2cc3ccccc3oc2=O)n1 | 85.1% (active) |
| O=C1C=C(C(c2ccccc2)c2ccccc2)C(=O)c2ccccc21 | 6.7% (inactive) |
| COc1cccc(-c2cc(C(=O)NC(C)c3ccccc3)c3ccccc3n2)c1 (stereo not given) | 2.7% (inactive) |
| COn1c(C)c(C(C)=O)c2c3nonc3ccc21 | -7.8% (inactive) |
| Cn1c(O)c(N=NC(=O)COc2ccc3ccccc3c2)c2cc(Br)ccc21 | 3% (inactive) |
| Cc1ccc(-c2ccccc2)n1-c1ccc(Cl)c(C(=O)O)c1 | 4.5% (inactive) |
| CC(C)CSc1nc2c(c(=O)[nH]c(=O)n2C)n1CC(O)COc1cccc2ccccc12 (stereo not given) | -2.5% (inactive) |
| CCn1c(N)nc2c1c(=O)n(C)c(=O)n2C | -1.5% (inactive) |
| CC1(C)CC(=O)c2nc(NC(=O)CSC(=O)c3ccccc3)sc2C1 | 0.6% (inactive) |
| Oc1ccc(N=Nc2ccc(Cl)cc2)c2cccnc12 | 2.7% (inactive) |
| CCOc1cc(C(=O)Nc2ccc(OCc3ccccc3)cc2)cc(OCC)c1OCC | 7% (inactive) |
| CC(C)(C)C(=O)/C=C(\N)c1ccccn1 | -3.7% (inactive) |
| O=[N+]([O-])c1ccc(OCCCCCN2CCCCC2)cc1 | 0.4% (inactive) |
| CCCC1=NN2C(=N)/C(=C/c3cc(OC)ccc3OC)C(=O)N=C2S1 | 1.4% (inactive) |
| COc1cccc2c(Cl)cc(C)nc12 | -2.4% (inactive) |
| Nc1ccc(S(=O)(=O)O)c2cccc(S(=O)(=O)O)c12 | -2.3% (inactive) |
| CCCOc1ccc(C(=O)Nc2ccc(C)cc2[N+](=O)[O-])cc1 | 2.7% (inactive) |
| Cc1ccc(/C(O)=C2\C(=O)C(=O)N(CCCC(=O)O)C2c2ccccc2)cc1 (stereo not given) | 2.5% (inactive) |
| Cc1ccc2nc(-c3cccc(NC(=O)c4ccco4)c3)[nH]c2c1 | 0.4% (inactive) |
| CCOc1ccccc1C=Nc1ccc(C(N)=O)cc1 | -2.2% (inactive) |

| SMILES | inhibition |
| --- | --- |
| COc1ccc(/C=N/NC(=O)c2cccc([N+](=O)[O-])c2)cc1Br | -2.3% (inactive) |
| CCOC(=O)c1ccc2c(c1)C1C=CCC1C(c1ccc(Cl)cc1Cl)N2 (stereo not given) | 3.3% (inactive) |
| O=C(O)CCCCCN1C(=O)/C(=C2/C(=O)N(CC(=O)O)c3ccccc32)SC1=S | 1% (inactive) |
| Cc1ccc(C)c(C(=O)COC(=O)c2ccc(Br)o2)c1 | -15.9% (inactive) |
| CCOc1ccc(C(=O)NCc2ccc3c(c2)OCO3)cc1 | -3% (inactive) |
| COC(=O)c1c(NC(=O)c2cncc(Br)c2)sc2c1CCC2 | -14% (inactive) |
| O=C1NN(c2ccccc2)C(=O)/C1=C/c1ccc(-c2ccccc2)o1 | 7.9% (inactive) |
| COc1cc(/C=N/Nc2nncc(=O)[nH]2)ccc1O | -0.1% (inactive) |
| O=C(c1cn(-c2ccccc2)nc1-c1ccc(F)cc1)N1CCOCC1 | -13.6% (inactive) |
| O=C(O)COc1ccc(N2C(=O)c3c(Cl)c(Cl)c(Cl)c(Cl)c3C2=O)cc1 | 2.1% (inactive) |
| COc1ccccc1-c1nc(C#N)c(N2CCC(Cc3ccccc3)CC2)o1 | 3.6% (inactive) |
| Cc1ccc(C2SCC(=O)N2CCCN(C)C)cc1 (stereo not given) | -0.2% (inactive) |
| COc1cccc(C(=O)NNC(N)=O)c1 | -2.5% (inactive) |
| O=C(CNc1cccc2ccccc12)N/N=C/c1cn(Cc2ccccc2)c2ccccc12 | 4.7% (inactive) |
| O=C(O)c1cc(O)ccc1NC(=O)C(c1ccccc1)c1ccccc1 | 4.4% (inactive) |
| Cc1ccccc1OCC(=O)Nc1cccc(NC(=O)c2ccccc2Cl)c1 | -2.5% (inactive) |
| O=C(Nc1ccc(-c2nc3ccccc3[nH]2)cc1)c1ccc(Cl)cc1 | 5.4% (inactive) |
| Cc1ccsc1C=Nc1ccc(O)cc1 | -7% (inactive) |
| Cn1cccc1/C=C1/C(=O)NC(=S)N(c2cccc(Cl)c2)C1=O | 60.6% (active) |
| CC1(C)CC(NC(=O)CCc2ccccc2)CC(C)(C)N1 | 3.8% (inactive) and -2.1% (inactive) |
